Reference: PubChem BioAssay (NCI)
About 79,000 compounds went through this panel and 15% of them were active in at least one assay; those are over-represented in the sample as a whole. No stated cut-off is given here; in the data, active means growth inhibition above about 70%; inactive means the rest.

Columns and labels:
[1] = NCI Yeast Anticancer Drug Screen. Data for the rad50 strain (AID 155);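 further: 0% = growth of vehicle-only cultures of the same strain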; settings: S. cerevisiae rad50 strain growth inhibition; at 50.0 µM; stronger effect = higher value
Method in brief: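 A DNA repair-deficient yeast mutant serves as the test organism; compound-induced growth inhibition is calculated against vehicle-treated cells.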

[2] = NCI Yeast Anticancer Drug Screen. Data for the mec2-1 strain (AID 157); settings: S. cerevisiae mec2-1 strain, at 50.0 µM, stronger effect = higher value
Method in brief: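 Compounds were applied to mec2-1 yeast cells. Their growth was then compared with that of vehicle-treated cultures to give growth inhibition.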

[3] = NCI Yeast Anticancer Drug Screen. Data for the sgs1 mgt1 strain (AID 161);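 further: 0% = growth of cultures given vehicle only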; settings: S. cerevisiae sgs1 mgt1 strain, at 50.0 µM, stronger effect = higher value
Method in brief: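 Yeast cells carrying a defined DNA-repair defect were exposed to test compounds. Growth inhibition was measured relative to vehicle-treated controls.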

[4] = NCI Yeast Anticancer Drug Screen. Data for the cln2 rad14 strain (AID 165);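 further: 0% = growth equal to vehicle treated cultures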; settings: S. cerevisiae cln2 rad14 strain, at 50.0 µM, stronger effect = higher value
Method in brief: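 Strain: cln2 rad14 yeast, altered in cell cycle control and DNA damage repair. Read-out: growth inhibition vs vehicle.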

[5] = NCI Yeast Anticancer Drug Screen. Data for the bub3 strain (AID 167); settings: S. cerevisiae bub3 mutant strain, at 50.0 µM, stronger effect = higher value
Method in brief: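 Inhibition values come from growth of compound-treated mutant yeast normalised to vehicle-treated controls.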

[6] = NCI Yeast Anticancer Drug Screen. Data for the mlh1 rad18 strain (AID 175); settings: S. cerevisiae mlh1 rad18 strain growth inhibition; at 50.0 µM; stronger effect = higher value
Method in brief: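 A repair-deficient yeast strain is exposed to test compound, and growth is scored relative to vehicle-treated controls.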

Measured: growth inhibition

CCOC(=O)/C(C#N)=C/c1ccnc2ccccc12
inactive: [1] -39.7% | [2] -46.5% | [3] -30.8% | [4] -45.4% | [5] -29.1% | [6] -23.1%

[N-]=[N+]=C(C(=O)OCC#CCOC(=O)C(=[N+]=[N-])S(=O)(=O)c1ccccc1)S(=O)(=O)c1ccccc1
inactive: [1] -8.95% | [2] -20.6% | [3] 12.8% | [4] -31.6% | [5] -8.95% | [6] -17.1%

CC(=O)Oc1cc(N(C)C)ccc1SC(Cl)(Cl)Cl
inactive: [1] -14.7% | [2] -17.9% | [3] -12.1% | [4] -61.6% | [5] 22.6% | [6] -25.6%

Cn1c(=O)c2[nH]c(Cl)nc2n(C)c1=O
inactive: [1] 9.6% | [2] -23.6% | [3] 6.7% | [4] -3.8% | [5] -16.6% | [6] -8.55%

CC(=O)OCC1OC(n2c(S)c(C#N)c(-c3ccccc3)c(C#N)c2=O)C(OC(C)=O)C(OC(C)=O)C1OC(C)=O (stereo not given)
inactive: [1] 22.1% | [2] 8.45% | [3] -17.3% | [4] -7.4% | [5] -21.2% | [6] -37.1%

O=C(O)C(Cl)(c1ccccc1)c1ccccc1
inactive: [1] -6.5% | [2] -13% | [3] 7.5% | [4] -19.9% | [5] 3.55% | [6] -12.8%

COc1ccc(N2C(=O)C3c4[nH]c5ccccc5c4C4CCC(C(C)(C)C)CC4C3C2=O)c(C)c1 (stereo not given)
inactive: [1] 11.9% | [2] 1.95% | [3] 14.7% | [4] 17.1% | [5] -2.45% | [6] 17.1%

CC1NC(=O)OC1C(C)(C)C (stereo not given)
inactive: [1] 6.95% | [2] -2.8% | [3] -0.75% | [4] -19.1% | [5] -5.4% | [6] -4.55%

CCN(CC)S(=O)(=O)Nc1c(C)n(C)n(-c2ccccc2)c1=O
inactive: [1] -5.6% | [2] -17.2% | [3] -4.05% | [4] -3.7% | [5] -2% | [6] 14%

O=C1c2ccc(=O)[nH]c2C(=O)C2CC3=C(CCCC3)CC12 (stereo not given)
inactive: [1] 20.4% | [2] 24.6% | [3] 59.5% | [4] -71.1% | [5] 42.5% | [6] 44.5%

CC(=O)Nc1cc(C)c(C(=O)O)c(C)c1
inactive: [1] -26.5% | [2] -19.4% | [3] -9.35% | [4] -18.1% | [5] -24.9% | [6] -21.4%

COC(=O)CC1(C(=O)OC)Nc2ccc(Cl)cc2C(=O)O1 (stereo not given)
inactive: [1] -2.55% | [2] 1.85% | [3] 12.5% | [4] -19.6% | [5] -9.5% | [6] -11.8%

CC1=CC(C)(C)N=C2SC(c3ccc(Cl)cc3)=NN12
inactive: [1] 15.8% | [2] 7.25% | [3] 13.2% | [4] -5.8% | [5] 13.2% | [6] 10.6%

CC/C(=N/N(C)C)C(=O)OC(C)(C)C
inactive: [1] -42.9% | [2] -24.6% | [3] -15.8% | [4] -44.6% | [5] 1.35% | [6] -4.2%

COc1c2c(cc3c1[C@@H]1Oc4c(ccc(O)c4CC=C(C)C)[C@@H]1CO3)OC(C)(C)C=C2
inactive: [1] 45.5% | [2] 52.7% | [3] 36.9% | [4] 55.2% | [5] 44.5% | [6] 41.4%

CON(C)c1nc(N(C)C)nc(N(C)C)n1
inactive: [1] -1.65% | [2] 11.6% | [3] -6.25% | [4] 3.7% | [5] 1.8% | [6] 0.9%

CCCCCCCC(=O)NNCc1ccccc1
inactive: [1] -16.1% | [2] 33.2% | [3] 15.6% | [4] 3.35% | [5] 15.9% | [6] 6.9%

O=C1OC2C(O1)C1(c3ccccc3)OC2(c2ccccc2)c2ccccc21 (stereo not given)
inactive: [1] -5.9% | [2] 19.2% | [3] 13.5% | [4] -57.2% | [5] 4.85% | [6] 45.1%

CC(=O)CCc1ccccc1
inactive: [1] 5.6% | [2] -7.8% | [3] -0.9% | [4] -23% | [5] -1.75% | [6] 1.9%

CN1C(=O)c2c(ccc3c2OCO3)C2C(O)Cc3cc4c(cc3C21)OCO4 (stereo not given)
inactive: [1] 6.85% | [2] 9.9% | [3] 21.8% | [4] 27.9% | [5] 7.15% | [6] -51%

COC(=O)c1c(C(=O)Nc2ccccc2)c(-c2ccccc2)n(NC(N)=O)c1C
inactive: [1] 8.35% | [2] 3.25% | [3] 4.2% | [4] -17.4% | [5] -1.75% | [6] 17%

CNC(=O)OCc1c(COC(=O)NC)c(-c2cccs2)n2c1CCC2
inactive: [1] 42% | [2] 39.5% | [3] 23.1% | [4] 30.8% | [5] 27.1% | [6] 40.7%

O=c1[nH]c(=O)n(C2CC(O)C(CO)O2)cc1C#Cc1ccc(C(F)(F)F)cc1 (stereo not given)
inactive: [1] 13.1% | [2] -3.4% | [3] 5% | [4] -2.45% | [5] 19.2% | [6] -13.7%

CN(C)Cc1ccccc1COC(=O)c1ccc(Cl)cc1
inactive: [1] 12.8% | [2] 11.5% | [3] 15.1% | [4] 9.75% | [5] 17.4% | [6] 20.9%

[CH2+][B-]1(C)n2cc(Br)c[n+]2[B-](C)(C)[n+]2cc(Br)cn21
inactive: [1] 16.2% | [2] 16.8% | [3] 8.05% | [4] 9.8% | [5] 7.1% | [6] 22.6%

CC(=O)Nc1cc2c(s1)CCC1CC(=O)NN=C21 (stereo not given)
inactive: [1] -12.4% | [2] -25.6% | [3] -31.8% | [4] 1.9% | [5] -9.35% | [6] -11.5%

Nc1cc(C(F)(F)F)cc(C(F)(F)F)c1
inactive: [1] -6.2% | [2] 1.6% | [3] -0.85% | [4] 16.6% | [5] -1.4% | [6] -10.4%

O=c1ccn2n1Cc1ccccc1C2
inactive: [1] -25.9% | [2] -20.8% | [3] -17.9% | [4] 13.3% | [5] -6.05% | [6] -20.6%

CCOC(=O)Oc1ccc(C(=O)NCCC(C)C)cc1OCC
inactive: [1] -11.8% | [2] -10.3% | [3] -8.1% | [4] -69.2% | [5] 25.8% | [6] -6.8%

O=C1c2ccccc2-c2cccc(I)c21
inactive: [1] 15.6% | [2] -8.7% | [3] -5.55% | [4] 6.95% | [5] 0.1% | [6] -7.4%

C/C(N)=C\c1nc(=O)ccs1
inactive: [1] 10.9% | [2] 11.8% | [3] 2.35% | [4] 24.8% | [5] 5.2% | [6] 13.3%

BrC1Cc2ccccc2C(Br)Cc2ccccc21 (stereo not given)
inactive: [1] -7.65% | [2] -5.1% | [3] -1.05% | [4] -47.5% | [5] 4% | [6] -9.6%

CC(=S)N/C=C/c1c(C(=O)O)cc([N+](=O)[O-])cc1[N+](=O)[O-]
inactive: [1] -16.9% | [2] -27.7% | [3] 4.55% | [4] -12.8% | [5] -18.9% | [6] 4.7%

COC1(OC)CC2C(=O)N(Cc3ccccc3)C1C(S(=O)(=O)c1ccccc1)C2C(C)S(=O)(=O)c1ccccc1 (stereo not given)
inactive: [1] 14.1% | [2] -0.55% | [3] -24% | [4] -35% | [5] -26.7% | [6] 5%

CCCCC1C2C(S(=O)(=O)c3ccccc3)=NOC2C=CN1C(C)=O (stereo not given)
inactive: [1] -6.4% | [2] -9% | [3] 1.55% | [4] 7.55% | [5] 3.25% | [6] 10.3%

CC(CCl)CC#N (stereo not given)
inactive: [1] -5.6% | [2] -19.1% | [3] 7.9% | [4] 13.1% | [5] -10% | [6] -1.1%

CC1(C)C(CC(=O)O)CC1C(=O)O (stereo not given)
inactive: [1] 10.4% | [2] -0.7% | [3] -27.4% | [4] 11.2% | [5] -34.6% | [6] -1.4%

CC(=O)Nn1cnc(C(=N)C#N)c1N
inactive: [1] -27.1% | [2] -6.15% | [3] -6.15% | [4] 11.8% | [5] -0.75% | [6] -2.95%

N#CC(C#N)=C1c2ccccc2Sc2ccccc21
inactive: [1] -18.6% | [2] -0.35% | [3] -2.05% | [4] -21.3% | [5] -11.5% | [6] -22.2%

CCCCOC(=O)C1CC2OC2CC1C(=O)OCCOCCOC(=O)C1CC2OC2CC1C(=O)OCCCC (stereo not given)
inactive: [1] -18.3% | [2] -6.45% | [3] -14.4% | [4] -39.9% | [5] 14.6% | [6] -42.5%
